An excerpt weighted towards active compounds, which were near 10% of everything screened.
PNC assembly inh: High Content Assay for Compounds that inhibit the Assembly of the Perinucleolar Compartment. PC3M PTB-GFP, PNC prevalence imaging, 16 h; active compounds read low. activity change (PNC), negative = inhibition, % at 10 µM. 140,000 tested, 3.1% active;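 active means readout at or below -70, meaning at least 70% loss of cells showing the perinucleolar compartment, a nuclear body marking cancer cells; inconclusive means readout between -30 and a set limit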;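 further: plate controls were DMSO wells for no effect and camptothecin positive control wells for full effect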
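PC3M cells stably expressing PTB-GFP, 750–1000 cells/well, treated 16 h at 37 °C with compound (23 nl of library stock), in duplicate. After paraformaldehyde fixation and Hoechst stain, imaged at 20x; PNC prevalence scored by image analysis.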
Lamin A splicing: qHTS Assay for Modulators of Lamin A Splicing. HeLa LMNA splicing GFP/RFP minigene ratio, 48 h. Potency, µM (top dose mostly 46.1 µM), inactives show at the highest dose ratio change, negative = inhibition, hits mostly inhibitors. 200,000 tested, 0.01% active; active means well fitted inhibition curve with a large enough effect in the signal ratio, with a control signal flat, not every such curve was filed as active; inconclusive means small, poorly fitted or top-dose-only effect, or effect the other way, or a change in a side signal; the % refers to the signal ratio; further: potency means the concentration at half of the fitted maximal effect
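S3 HeLa cells stably expressing lamin A-EGFP splicing minigene plus DsRed2, 600 cells/well, 48 h compound exposure at 37C. Laser-scanning cytometry; analysed as GFP (500-530 nm)/RFP (575-640 nm) total intensity ratio; 0.5% DMSO vehicle.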
ALDH1A1 block: qHTS Assay for Inhibitors of Aldehyde Dehydrogenase 1 (ALDH1A1) | Purified ALDH1A1, NADH fluorescence, propionaldehyde substrate | Aldehyde dehydrogenase 1A1 (Homo sapiens), P00352 | Potency, µM (series often up to 75.3 µM), for inactives: at the highest dose activity, negative = inhibition, most hits filed as inhibitors | 220,000 tested, 7.3% active;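 further: potency means the concentration at half of the fitted maximal effect; plate controls were no enzyme wells and a reference inhibitor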
HPGD inh: qHTS Assay for Inhibitors of HPGD (15-Hydroxyprostaglandin Dehydrogenase). Potency, µM, for the others: top-dose activity change, negative = inhibition, actives largely listed as inhibitors. 150,000 tested, 4.3% active. 15-hydroxyprostaglandin dehydrogenase [NAD(+)] (Homo sapiens), P15428. purified HPGD, NADH fluorescence kinetic, PGE2 substrate; further: potency means the concentration at half of the fitted maximal effect
Target sequence (P15428 whole entry, looked up): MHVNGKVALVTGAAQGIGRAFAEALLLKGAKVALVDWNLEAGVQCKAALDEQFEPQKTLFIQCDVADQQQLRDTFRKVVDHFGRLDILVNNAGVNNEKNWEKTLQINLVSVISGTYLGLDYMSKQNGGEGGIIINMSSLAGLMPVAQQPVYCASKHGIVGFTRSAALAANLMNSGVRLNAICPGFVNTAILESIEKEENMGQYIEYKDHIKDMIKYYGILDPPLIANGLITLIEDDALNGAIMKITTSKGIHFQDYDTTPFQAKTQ
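NADH formation kinetics: reaction with 30 uM PGE2 and 1 mM NAD+ (final), 20 nM enzyme, Tris-HCl pH 8 with Tween 20, after 15 min compound preincubation at room temperature. Fluorescence change, last versus first of five reads.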
12-hLO inh: qHTS Assay for Inhibitors of 12-hLO (12-human lipoxygenase); Polyunsaturated fatty acid lipoxygenase ALOX12 (Homo sapiens), P18054; purified 12-hLO, xylenol orange hydroperoxide absorbance; Potency, µM (highest dose often 57.1 µM), for inactives: at the top dose activity change, negative = inhibition, hits mostly inhibitors; 150,000 tested, 0.12% active; AID 1452, 2008; active means well fitted inhibition curve with a large enough effect; inconclusive means small, poorly fitted or top-dose-only effect; further: potency means the concentration at half of the fitted maximal effect; nearly all actives have a fitted effect of over 55% in size
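Xylenol orange chromogenic assay: hydroperoxide from 12hLO oxidises Fe(II), giving red-shifted Fe(III)-XO absorbance. Conditions: 150 nM enzyme, 40 uM arachidonic acid, 25 mM Hepes pH 7.0, 0.01% Triton X-100, 30 min, room temperature.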
Active calls of the source: *; ? = inconclusive; nt = no result shown; [ ] = another dose, or the depositor's remark. Unless noted, the call rests on the fitted dose curve; in most records, active means well fitted inhibition curve with a large enough effect (not every such curve was filed as active); inconclusive means small, poorly fitted or top-dose-only effect, or another doubt; inactive means no such curve, though single readings can be large or run the other way. Unless noted, on the % scale 0 is the no-effect control and ±100 the full control effect.

SMILES | PNC assembly inh | Lamin A splicing | ALDH1A1 block | HPGD inh | 12-hLO inh
O=C(NNc1cccc(Cl)n1)Nc1ccc(Cl)cc1 | -11 | 11% | ? | -15% | -2%
COc1cc2c(cc1OC)CN(Cc1nc3ccsc3c(=O)[nH]1)CC2 | -83* | 2% | ? | ? | 11%
COc1ccc(C[N+](C)(C)N)cc1OC | nt | nt | -3%[13.5 µM] | -3% | -5%[11.4 µM]
Cc1onc(-c2ccccc2Cl)c1C(=O)Nc1ccc(CN2CCCC2)cc1 | ? | 14% | -3% | -5% | 0%
CSc1nnc(-c2cc(Br)ccc2N=Cc2c(C)[nH]n(-c3ccccc3)c2=O)c(=O)[nH]1 | nt | nt | 19µM* | nt | nt
COc1ccc(C(=O)c2ccc(N3CCN(C4CC(=O)NC4=O)CC3)cc2)cc1F (configuration not stated) | 19 | -7% | 8.9µM* | ? | -3%
C[N+]1(CCC(=O)c2ccco2)CC2CCC(CC2)C1 (configuration not stated) | nt | nt | 5%[13.5 µM] | 0% | 4%[11.4 µM]
C=CCN1C(=O)S/C(=C\c2ccc(N3CCOCC3)cc2C)C1=O | 4 | ? | 0.89µM* | ? | -6%
Cc1cc(C(=O)CSc2nnnn2-c2ccc(O)cc2)c(C)n1C | nt | nt | 16µM* | nt | nt
Cc1ccc(S(=O)(=O)NC(C(=O)Oc2ccc3c(C)c(Cl)c(=O)oc3c2)c2ccccc2)cc1 (configuration not stated) | -111* | -5% | ? | ? | -3%
Cc1c(C(=O)OC(C)C)sc(NC(=O)C2CCCO2)c1C(=O)OC(C)C (configuration not stated) | 21 | 3% | -12% | -8% | 4%
COC(=O)c1sccc1S(=O)(=O)N(CC(=O)Nc1c(C)cccc1C)c1ccc(C)c(C)c1 | nt | -14%[46 µM] | nt | nt | nt
CCOC(=O)c1ccc(NC(=O)C2CCN(C(=O)N3CC(C)Oc4ccc(C)cc43)CC2)cc1 (configuration not stated) | nt | 3%[46 µM] | nt | nt | nt
Cc1[nH]c2ccccc2c1/C=N/NC(=O)C1CC1(c1ccccc1)c1ccccc1 (configuration not stated) | -110* | ? | -2% | -7% | -4%
COC(=O)c1nnc(C(=O)N(C)Cc2ccccc2)c2[nH]c3ccccc3c12 | nt | nt | ? | -6% | nt
O=C1NC(=Nc2ccccc2)S/C1=C\C=C\c1ccco1 | ? | -21% | 14% | 28µM* | ?
CC(=O)c1ccc(-c2ccc(-c3cc(=O)oc4c(C(C)C)ccc(C)c34)cc2)cc1 | nt | nt | 11% | -23% | -4%[0.00818 µM]
CCCC(C)c1nnc(NC(=O)C2CCCO2)s1 (configuration not stated) | -8 | 8% | 3.5µM* | 11µM* | 5%
CCOc1ccc(-n2c(=O)c3c(C)c(C(=O)N(C)C)sc3n(CC(=O)Nc3c(C)cc(C)cc3C)c2=O)cc1 | nt | 15%[46 µM] | nt | nt | nt
CC(=O)c1ccc(-c2c(C)cc3oc(=O)cc(-c4ccccc4)c3c2C)cc1 | nt | nt | -15% | ? | -1%[0.00818 µM]
CSc1nc2ccc(NS(=O)(=O)c3ccc(Cl)s3)cc2s1 | -7 | ? | 40µM* | 25µM* | -22%
FC(F)(F)c1nc(=S)c2ccccc2[nH]1 | nt | nt | 8.9µM* | nt | nt
Cc1cc(NS(=O)(=O)c2ccc(Nc3nc(-c4ccc(O)cc4)cs3)cc2)no1 | ? | -25% | ? | 20µM* | -17%
Cc1ccc(C(=O)OCC(=O)Nc2sc3c(c2C#N)CCC3)cc1 | 4 | -13% | 25µM* | -9% | -4%
Cc1cccc2sc(NC(=O)c3ccc(NS(=O)(=O)c4cccs4)cc3)nc12 | -84* | ? | ? | ? | -3%
SMILES | PNC assembly inh | Lamin A splicing | ALDH1A1 block | HPGD inh | 12-hLO inh
Cc1ccc(-c2ccc(/C=N/N3C(=O)C4C5C=CC(C6CC56)C4C3=O)o2)c([N+](=O)[O-])c1 (configuration not stated) | 6 | 9% | ? | 13µM* | -3%
O=C(C1=C(O)C(=O)N(CCN2CCOCC2)C1c1cccnc1)c1cc2ccccc2o1 (configuration not stated) | -16 | -6% | 35µM* | -11% | -7%
CC(C)(C)C1CCC(=NNS(=O)(=O)c2ccc(Br)cc2)CC1 (configuration not stated) | -20 | 1% | 1.4µM* | -5% | 3%
Cc1noc(C)c1C(=O)N1CCC2(CCCN(C(c3ccccc3)c3ccccc3)C2)CC1 | nt | nt | -1% | -9% | -3%
CC1(C)Oc2ccc(NC(=O)C3COc4ccccc4O3)cc2O1 (configuration not stated) | 4 | -6% | 0.035µM* | 20µM* | -9%
Cn1c(=O)n(Cc2ccccc2F)c(=O)c2c1nc1n2CCN1Cc1ccco1 | nt | nt | 7.9µM* | nt | nt
CCN(CC)S(=O)(=O)c1ccc(C(=O)NCc2n[nH]c(=S)n2-c2ccccc2OC)cc1 | 18 | 11% | ? | -13% | 0%
